The results in this text go back to PubChem BioAssay (NCATS).

Inconclusive results are not listed. Entries that show only a call come without a potency. The source made the active and inactive calls. Calls come from the whole dose curve; as a rule, active = well fitted inhibition curve with a large enough effect; inconclusive = small, poorly fitted or top-dose-only effect; inactive = flat fitted curve, though single readings scatter.

Chain of Calcium and integrin-binding protein 1 (Homo sapiens) (Q99828 whole entry, looked up): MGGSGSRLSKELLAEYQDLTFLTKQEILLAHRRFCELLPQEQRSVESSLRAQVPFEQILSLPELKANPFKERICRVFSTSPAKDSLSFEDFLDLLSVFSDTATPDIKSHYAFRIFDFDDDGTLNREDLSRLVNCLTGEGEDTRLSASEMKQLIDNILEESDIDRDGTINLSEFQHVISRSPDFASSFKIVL

This assay addresses Calcium and integrin-binding protein 1 (Homo sapiens) (UniProt Q99828). In words: Primary qHTS for Identification of Calcium Integrin Binding Protein 1 (CIB1) Competitor (AID 1508620).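 Note: GST tagged CIB1 binding a fluorescein labelled alphaIIb integrin peptide tracer; top concentration of the series differs between compounds.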 The note with it: CIB1-GST / FITC-alphaIIb peptide fluorescence polarization; series mostly up to 114 µM. An outline of the steps:
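Fluorescence polarization competition: CIB1-GST (1 uM final) preincubated with compound 15 min at room temperature, then FITC-labeled alphaIIb peptide (100 nM final) added for another 15 min. Polarization read at Ex 480/Em 540.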
For orientation: In qHTS, concentration-response curves come from the screen itself.
For `CNC(=O)c1cnn2c(C)cc(C)nc12`, the Potency entry was “inactive”.
For the compound `COc1ccc(C2c3c(N)nc(CCCc4ccccc4)nc3Oc3ccc4ccccc4c32)cc1OC` (centres undefined), the Potency entry is “inactive”.
Turning to `C#Cc1nc(Nc2cccc(Cl)c2)nc(NC2CCCC2)n1`, the Potency result was “inactive”.
The result for `Brc1ccc(-c2csc(N3CCCCC3)n2)cc1` reads “inactive”.
For the compound `Cc1cn([C@H]2C[C@H](N[S+](=O)([O-])Cc3ccccc3)[C@@H](CO)O2)c(=O)[nH]c1=O`, the Potency result was “inactive”.
Turning to `O=[N+]([O-])c1cc(C(F)(F)F)ccc1N1CCN(C(=S)Nc2cc(Cl)ccn2)CC1`, the Potency result is “inactive”.
The result for `COc1ccc(C2=Nn3c(nnc3-c3ccccc3OC)SC2)cc1` reads “inactive”.
In the case of `COc1cc(OC)cc(C2=Nn3c(nnc3-c3ccccc3O)SC2)c1`, the Potency result was “inactive”.
As to `Cc1ccc(OCCn2c(CCNC(=O)C3CCOCC3)nc3ccccc32)cc1`, the Potency entry was “inactive”.
`COc1cc(NS(=O)(=O)c2ccc(C)cc2)c2ncccc2c1`: the Potency result was “inactive”.
Consider `Cc1ccsc1CN(C)c1ncnc2ccc(-c3oc(-c4ccccc4)nc3C)cc12`, for which the Potency entry is “inactive”.
Take `O=C(NCCCc1ccccc1)C1CCN(c2nc(-c3ccc(Br)cc3)cs2)CC1`: the Potency entry was “inactive”.
In the case of `CC(=O)N1CCN(c2ccc(NCc3ccc4c(c3)OCO4)cc2)CC1`, the Potency entry was “inactive”.
For `Oc1ccc(CNc2cccc(C(F)(F)F)c2)c2cccnc12`, the Potency result is “inactive”.
The result for `Cc1ccc(C2=NN(CC(=O)N(C)C(C)c3ccco3)C(=O)C2)cc1` (centres undefined) reads “inactive”.
Regarding `CC(C)(C)OC(=O)N1CCN(c2ccc(NCc3ncc(-c4ccc(C#N)cc4)s3)cc2)CC1`, the Potency entry was “inactive”.
With `C#CCOc1ccc(C(C)=O)cc1-c1nnc2n1N=C(c1ccc(OC)c(OC)c1)CS2`, the Potency result was “inactive”.
With `COc1ccc(C2=Nn3c(nnc3-c3ccc(OC)cc3OC)SC2)cc1`, the Potency entry is “inactive”.
The result for `COCC(=O)NCCc1nc2ccccc2n1CCOc1ccc(C)cc1` reads “inactive”; that for `CCOC(=O)C1CCN(C(=O)C(C)(C)NC(=O)Nc2ccc(N(C)C)cc2)CC1`, “inactive”; that for `COc1ccc(C2Nc3ccccc3C(=O)N2Cc2cccc(C(F)(F)F)c2)cc1COc1ccc(NC(C)=O)cc1` (centres undefined), “inactive”.
`O=C(CNC(=O)c1ccc(Cl)cc1)OC(C(=O)Nc1cc(C(F)(F)F)ccc1Cl)c1ccccc1` (centres undefined): the Potency entry is “inactive”.
Consider `O=C1CCc2cc(S(=O)(=O)Nc3ccccn3)ccc2N1`, for which the Potency result is “inactive”.
With `COc1ccc2ccccc2c1CN(C)CC(=O)Nc1ccc(N2CCOCC2)cc1`, the Potency entry is “inactive”.
The result for `O=C(Cc1ccc(Cl)c(Cl)c1)Nc1ccc(S(=O)(=O)Nc2cncnc2)cc1` reads “inactive”; that for `FC(F)(F)c1ccccc1-c1nc(NCc2ccc(-c3ccc4c(c3)OCO4)cc2)c2ccccc2n1`, “inactive”; that for `N#Cc1c(-c2csc(-c3no[n+]([O-])c3C#N)c2)no[n+]1[O-]`, “inactive”.
Under `COc1ccc(CC(=O)Nc2ccc(S(=O)(=O)Nc3cc(C)on3)cc2)cc1OC` stands “inactive”; under `N#Cc1ccc(-c2ccc(CNc3ccc(N4CCC(C#N)CC4)cc3)o2)cc1`, “inactive”.
`NC(=O)C1CCN(c2nc(-c3ccccc3F)cs2)CC1`: the Potency entry was “inactive”.
In the case of `O=C1c2ccccc2C(=O)N1c1nccs1`, the Potency entry was “inactive”.
The result for `CC(Cc1ccccc1)C(=O)Nc1ccc(Cl)cc1C(=O)O` (centres undefined) reads “inactive”.
Under `CC1=C(C(=O)Nc2ccc(Cl)cc2)C(c2ccccc2Br)N=C(Nc2nc3ccccc3o2)N1` (centres undefined) stands “inactive”.
Turning to `CC(C)(C)OC(=O)NCCOCCOCCOc1ccc(-c2no[n+]([O-])c2C#N)cc1`, the Potency entry was “inactive”.
`Cn1ncc2ccc(-c3ccc4ncnc(NCc5cccs5)c4c3)cc21`: the Potency entry was “inactive”.
For the compound `COc1cccc(C2=Nn3c(nnc3-c3cccc(OC)c3)SC2)c1`, the Potency entry was “inactive”.
Regarding `Clc1ccc(CSc2nc3ncc(Br)cc3[nH]2)cc1Cl`, the Potency entry was “inactive”.
Consider `O=C(Nc1sc2c(c1-c1nc3ccccc3s1)CCNC2)C(F)F`, for which the Potency result was “inactive”.
`Cc1ccc(NS(=O)(=O)c2ccc3c(c2)C(Cl)(Cl)C(=O)N3)cc1C`: the Potency entry is “inactive”.
